High-throughput results deposited in PubChem by National Center for Advancing Translational Sciences (NCATS).
HT1080-NT tox: kills 2HG-producing HT-1080-NT fibrosarcoma cells; HT-1080-NT fibrosarcoma viability, CellTiter-Glo ATP luminescence, 48 h; Potency, µM (titrated, usually from 46.1 µM), hits mostly cytotoxic; hit rate 1.6% among 360,000; AID 686970;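 also: NT is the 2HG producing partner of a matched IDH1 knockdown line; nearly all actives have a fitted effect of over 55% in size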
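Luminescent CellTiter-Glo readout after 48 hours of compound exposure at 37 degrees C defined viability of HT-1080-NT cells. Activity was normalized to DMSO wells and cell-free media wells; concentration-response curves were fitted and assigned curve classes.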
DT40 TDP1 CPT: DT40-hTDP1 cell growth loss with CPT; Potency, µM (top dose mostly 46.2 µM), usual class: inhibitors; chicken DT40 Tdp1-/-;hTDP1 cells + 20 nM CPT, ATP luminescence, 48 h; hit rate 12% among 420,000; also: nearly all actives have a fitted effect of over 55% in size
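Chicken DT40 Tdp1-/- cells stably complemented with human TDP1 were seeded at 400 cells/well in medium containing 20 nM camptothecin, exposed to pin-transferred compounds, and grown at 37 °C for at least 48 hr. Viability was read as ATP luminescence.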
TDP1 cell noCPT: qHTS for Inhibitors of human tyrosyl-DNA phosphodiesterase 1 (TDP1): qHTS in cells in absence of CPT | DT40 Tdp1-/- hTDP1 cells, no CPT, ATP luminescence, 48 h | Potency, µM (doses to about 46.2 µM), usual class: inhibitors | hit rate 15% among 420,000; also: nearly all actives have a fitted effect of over 55% in size
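Seeded 400 DT40-hTDP1 cells/well (vehicle DMSO, no 20 nM CPT); pinned compounds; ≥48 hr at 37 °C; CellTiter-Glo luminescence as viability measure.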
HT1080 IDH1KD tx: kills HT-1080 cells with IDH1 knockdown; HT-1080 IDH1 knockdown viability, ATP luminescence, 48 h; Potency, µM (titrated, usually from 46.1 µM), usual class: cytotoxic; hit rate 2% among 360,000
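Cytotoxicity counter-line: IDH1KD HT-1080, 48 h, CellTiter-Glo. Curves classed by r2, magnitude and activity.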
IL1B secr inh: blocks inflammasome-driven IL-1 beta release; THP-1 LPS/ATP IL-1B secretion, AlphaLISA, 16 h; active compounds read low; activity change, % at 57.5 µM; hit rate 4.7% among 360,000; in the data active = activity change below about -50%; inconclusive = mostly about -30% to -49%
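Secreted IL-1B measured by AlphaLISA bead assay after 16 h compound exposure of THP-1 cells; compounds (final up to 57.5 uM) added 1 h before LPS (250 ng/mL) and ATP (1.25 mM) stimulation; lower signal means less secretion.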
Large screens that a line does not name were inactive. Shown are actives, neighbours in structure and some others; about 19% of the full set was active somewhere. Unless noted, calls follow the shape of the dose curve; as a rule, active = well fitted curve in the direction sought with a large enough effect; inconclusive = small, poorly fitted or top-dose-only effect, or another doubt; inactive = no such curve, though single readings can be large; an effect the other way counts as inactive or inconclusive.

COc1ccc(S(=O)(=O)Nc2ccccc2-c2nnn(CC(=O)Nc3ccccc3OC)n2)cc1	DT40 TDP1 CPT 6.51µM, TDP1 cell noCPT 8.2µM
Cc1cccc2cc(-c3ccccc3)c(-c3ccccc3)c[n+]12	HT1080-NT tox inconclusive, DT40 TDP1 CPT 8.2µM, TDP1 cell noCPT 7.3µM, HT1080 IDH1KD tx inconclusive
Cc1cccc(NC(=O)Cn2c(=O)n(CC3CCC(C(=O)NCCc4ccccc4)CC3)c(=O)c3ccccc32)c1C (configuration not stated)	none (no result: HT1080-NT tox, HT1080 IDH1KD tx, IL1B secr inh)
CS(=O)(=O)N1CCN(c2ccccc2NC(=O)c2ccc([N+](=O)[O-])o2)CC1	DT40 TDP1 CPT 3.7µM, TDP1 cell noCPT 8.2µM, IL1B secr inh inconclusive
O=C(Nc1cccc(C(=O)Nc2ccc(Br)cc2)c1)c1ccccc1	DT40 TDP1 CPT inconclusive, TDP1 cell noCPT 12µM
O=C1/C(=C\c2ccc([N+](=O)[O-])cc2)CCc2ccccc21	TDP1 cell noCPT inconclusive, IL1B secr inh inconclusive
COC(=O)c1ccccc1NC(=O)N1CCN(Cc2ccco2)CC1	none
O=C(NCCN1CCNC1=O)C1CCC(=O)N(Cc2cccc(C(F)(F)F)c2)C1 (configuration not stated)	none
Cn1cc(S(=O)(=O)N2CCCCCC2)cc1C(=O)NCc1ccc(F)cc1	TDP1 cell noCPT inconclusive (no result: HT1080-NT tox, HT1080 IDH1KD tx, IL1B secr inh)
Oc1ccccc1C1=Nc2nc3ccccc3n2C(c2ccccc2)C1 (configuration not stated)	DT40 TDP1 CPT 21µM, TDP1 cell noCPT 18µM
CCOc1ccc(NS(=O)(=O)c2cc(NC(=O)c3cccc(C)c3)ccc2Cl)cc1	HT1080-NT tox inconclusive, DT40 TDP1 CPT 16µM, TDP1 cell noCPT inconclusive, HT1080 IDH1KD tx 26µM, IL1B secr inh inconclusive
COCC1CCCN(Cc2ccc3c(c2)CN(C(=O)c2cccnc2OC)CCO3)C1 (configuration not stated)	none (no result: HT1080-NT tox, HT1080 IDH1KD tx, IL1B secr inh)
C[C@@H]1CN([C@H](C)CO)C(=O)CCCn2nncc2CO[C@H]1CN(C)Cc1ccc2cccnc2c1	none
CCCCCSc1nnc2c(n1)OC(c1cccn1C)N(C(C)=O)c1ccccc1-2 (configuration not stated)	IL1B secr inh -74
Cc1ccc(-c2csc(NC(=O)c3cccc(S(=O)(=O)N4CCN(C)CC4)c3)n2)cc1	DT40 TDP1 CPT inconclusive, TDP1 cell noCPT 18µM
Cc1cccc(OCCCC(=O)NNC(=O)c2ccc(F)cc2)c1	none
Cn1c(SCC(=O)Nc2nc(C(C)(C)C)cs2)nnc1C1CC1	none
Cc1ccc2c(CN(C)Cc3ccccc3)cc(=O)oc2c1C	HT1080-NT tox inconclusive, TDP1 cell noCPT 14.6µM, HT1080 IDH1KD tx inconclusive
CNc1nc(-c2ccccc2Cl)nc2ccccc12	none (no result: HT1080-NT tox, HT1080 IDH1KD tx, IL1B secr inh)
CSCCOC(=O)COc1ccc(/C=N/NC(=O)c2nn(C)cc2Cl)cc1	TDP1 cell noCPT inconclusive, IL1B secr inh -69
O=C(O)c1cccc(S(=O)(=O)N2CCCC(c3nc4c(nnn4Cc4ccc(F)cc4)c(=O)[nH]3)C2)c1 (configuration not stated)	none
COc1cc(C(=O)NC(=S)Nc2ccccc2N2CCCC2)cc(OC)c1OC	HT1080-NT tox inconclusive, DT40 TDP1 CPT inconclusive, TDP1 cell noCPT 21µM, HT1080 IDH1KD tx inconclusive
CCOC(=O)c1c(N)sn(-c2ccccc2C)c1=S	DT40 TDP1 CPT 23µM, TDP1 cell noCPT 26µM
CC(C)c1ccc(NC(=O)C2CCCN2S(=O)(=O)c2ccccc2F)cc1 (configuration not stated)	DT40 TDP1 CPT inconclusive, TDP1 cell noCPT inconclusive
CCOC(=O)c1ccc(NC(=O)Cn2nnc3ccccc32)cc1	DT40 TDP1 CPT 23.1µM, TDP1 cell noCPT 10.3µM
O=C(c1ccccc1C(F)(F)F)N1CCN(S(=O)(=O)c2ccccc2)CC1	none
CCc1nnc(NC(=O)c2ccc(OC)cc2)s1	none
